Calls of active or inactive are those of the source.

Test [1] deals with Plasmodium falciparum Sir2 (PF13_0152, Sir2A). Kind of test: pfSir2 binders on small-molecule microarrays, primary screen, biochemical, small-molecule microarray, 635 nm fluorescence (AID 1098).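 Further: score merges spot fluorescence intensity with its signal-to-noise ratio.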 As to conditions: small-molecule microarray binding, fluorescence 635 nm; higher = more signal.
A short description of test [2]: small-molecule microarray binders of probe aDKK1, primary screen, biochemical, biotinylated probe, 635/667 nm fluorescence (AID 1099).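 Further: score merges 667nm spot fluorescence with signal to noise across triplicate slides.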 Conditions: higher = more signal.
The nature of test [3]: small-molecule microarray binders of probe aCHRDL2, primary screen, biochemical, biotinylated probe, 635/667 nm fluorescence (AID 1100). As to conditions: higher = more signal.
The nature of test [4]: splicing luciferase reporter signal modulators, primary screen, spliceosome inhibition project, cell-based, HEK293, splice +/- reporter (AID 1101).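 Further: HEK293 cells carrying a splicing-competent luciferase reporter gene; test concentration not given here.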 Conditions: luminescence, 24 h, higher = more signal, called active from +8 up or from −8 down.
Test [5] deals with Fibroblast growth factor 10 (Homo sapiens) (UniProt O15520). Briefly: FGF10 binders on small-molecule microarrays, primary screen, biochemical, small-molecule microarray, 635 nm fluorescence (AID 1102). Conditions: FGF10 binding, fluorescence 635 nm, higher = more signal.
Sequence of Fibroblast growth factor 10 (Homo sapiens) (O15520 whole entry, looked up): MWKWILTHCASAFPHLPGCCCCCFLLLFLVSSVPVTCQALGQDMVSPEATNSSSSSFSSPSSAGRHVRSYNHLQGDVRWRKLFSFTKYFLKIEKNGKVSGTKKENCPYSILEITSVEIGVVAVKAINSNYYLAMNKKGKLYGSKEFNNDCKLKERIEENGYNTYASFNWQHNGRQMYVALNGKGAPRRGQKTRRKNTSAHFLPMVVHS
For test [6], the system named is glycogen synthase kinase-3 (GSK3A per assay name; protocol says GSK3B). Kind of test: GSK3 binders on small-molecule microarrays, primary screen, biochemical, small-molecule microarray, 635 nm fluorescence, GSK3A (AID 1103). Further: the record names both GSK3A and GSK3B. Conditions: small-molecule microarray binding, fluorescence 635 nm; higher = more signal.
The target in test [7] is Epidermal growth factor receptor (Homo sapiens) (UniProt P00533). Briefly: EGFR binders on small-molecule microarrays, primary screen, biochemical, small-molecule microarray, 635 nm fluorescence (AID 1104).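 Further: score merges 667 nm emission intensity with spot signal to noise over triplicate slides.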 Conditions: EGFR binding, higher = more signal.
Sequence of Epidermal growth factor receptor (Homo sapiens) (P00533 whole entry, looked up): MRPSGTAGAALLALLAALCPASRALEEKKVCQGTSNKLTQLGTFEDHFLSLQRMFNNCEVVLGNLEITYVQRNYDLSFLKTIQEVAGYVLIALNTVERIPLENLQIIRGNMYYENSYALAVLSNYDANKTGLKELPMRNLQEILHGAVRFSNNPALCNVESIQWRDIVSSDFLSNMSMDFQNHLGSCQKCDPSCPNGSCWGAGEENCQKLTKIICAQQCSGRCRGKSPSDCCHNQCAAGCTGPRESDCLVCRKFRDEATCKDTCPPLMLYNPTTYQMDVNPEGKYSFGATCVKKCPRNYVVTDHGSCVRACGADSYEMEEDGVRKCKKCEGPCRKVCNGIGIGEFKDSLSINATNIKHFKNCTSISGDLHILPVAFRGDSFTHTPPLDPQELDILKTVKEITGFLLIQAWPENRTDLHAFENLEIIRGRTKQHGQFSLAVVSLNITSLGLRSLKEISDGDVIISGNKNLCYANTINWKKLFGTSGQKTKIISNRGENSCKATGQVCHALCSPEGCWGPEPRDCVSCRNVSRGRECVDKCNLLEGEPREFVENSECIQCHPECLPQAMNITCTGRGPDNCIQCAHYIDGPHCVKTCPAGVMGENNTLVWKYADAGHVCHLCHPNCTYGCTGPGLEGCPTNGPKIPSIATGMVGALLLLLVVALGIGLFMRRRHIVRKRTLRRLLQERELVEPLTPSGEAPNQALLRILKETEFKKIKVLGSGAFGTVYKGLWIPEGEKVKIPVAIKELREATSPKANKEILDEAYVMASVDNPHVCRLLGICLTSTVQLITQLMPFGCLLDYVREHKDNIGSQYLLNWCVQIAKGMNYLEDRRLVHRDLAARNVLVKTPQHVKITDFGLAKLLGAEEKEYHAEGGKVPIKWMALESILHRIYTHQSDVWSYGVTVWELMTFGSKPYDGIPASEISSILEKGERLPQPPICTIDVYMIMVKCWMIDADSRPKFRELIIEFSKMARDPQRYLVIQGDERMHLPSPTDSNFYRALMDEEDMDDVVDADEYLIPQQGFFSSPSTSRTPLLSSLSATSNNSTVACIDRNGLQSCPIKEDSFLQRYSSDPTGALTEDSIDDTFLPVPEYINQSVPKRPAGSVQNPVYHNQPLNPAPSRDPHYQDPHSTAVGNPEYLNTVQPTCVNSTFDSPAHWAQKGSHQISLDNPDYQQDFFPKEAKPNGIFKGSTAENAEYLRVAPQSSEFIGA
Test [8] concerns the target Follistatin-related protein 3 (Homo sapiens) (UniProt O95633). Kind of test: FSTL3 binders on small-molecule microarrays, primary screen, biochemical, small-molecule microarray, 635 nm fluorescence (AID 1105).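 Further: score merges emission near 667 nm and signal to noise per printed spot across three slides.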 As to conditions: FSTL3 binding, higher = more signal.
For test [9], the target named is Dickkopf-related protein 1 (Homo sapiens) (UniProt O94907). Briefly: DKK1 binders on small-molecule microarrays, primary screen, biochemical, small-molecule microarray, 635 nm fluorescence scan (AID 1106).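 Further: score merges emission near 667 nm with signal to noise over three replicate slides.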 As to conditions: DKK1 binding, higher = more signal.
Sequence of Dickkopf-related protein 1 (Homo sapiens) (O94907 whole entry, looked up): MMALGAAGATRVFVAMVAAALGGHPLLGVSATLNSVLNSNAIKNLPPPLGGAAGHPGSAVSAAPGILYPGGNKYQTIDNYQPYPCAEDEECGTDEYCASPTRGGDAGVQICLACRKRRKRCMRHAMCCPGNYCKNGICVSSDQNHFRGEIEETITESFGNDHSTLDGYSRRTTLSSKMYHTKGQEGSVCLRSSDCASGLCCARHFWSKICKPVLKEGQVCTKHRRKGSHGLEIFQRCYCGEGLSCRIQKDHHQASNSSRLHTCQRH
Test [10] deals with Inhibin beta A chain (activin A). Kind of test: INHBA (activin A) binders on microarrays, primary screen, biochemical, small-molecule microarray, 635 nm fluorescence scan (AID 1107).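 Further: mouse activin A protein probed at 4.33 µg/mL on printed slides; score merges bound-protein fluorescence near 667 nm with spot signal-to-noise.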 As to conditions: small-molecule microarray binding, higher = more signal.
In test [11] the test system is Human papillomavirus type 1a protein E7 (residues 44-93). Briefly: HPV1a E7 fragment binders on microarrays, primary screen, biochemical, small-molecule microarray, residues 44-93, 635 nm fluorescence (AID 1108).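 Further: E7 fragment applied at 1 µg/mL in TBST for 1 h at 4 C; score combines spot fluorescence with its signal to noise ratio.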 Conditions: small-molecule microarray binding, fluorescence 635 nm; higher = more signal.
Test [12] in a line: modulators of HCV replicon luciferase signal, primary screen, HCV replication inhibitor project, Huh7 cells, luciferase reporter (AID 1109).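 Further: huh7 hepatoma cells harbouring a luciferase neomycin HCV replicon reporter; luciferase luminescence as measure of HCV replicon replication; test concentration not given here.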 As to conditions: 48 h, higher = more signal.
The target in test [13] is Left-right determination factor 2 (Homo sapiens) (UniProt O00292). Briefly: LEFTY2 binders on small-molecule microarrays, primary screen, biochemical, small-molecule microarray, 635 nm fluorescence scan (AID 1110). As to conditions: LEFTY2 binding, higher = more signal.
Sequence of Left-right determination factor 2 (Homo sapiens) (O00292 whole entry, looked up): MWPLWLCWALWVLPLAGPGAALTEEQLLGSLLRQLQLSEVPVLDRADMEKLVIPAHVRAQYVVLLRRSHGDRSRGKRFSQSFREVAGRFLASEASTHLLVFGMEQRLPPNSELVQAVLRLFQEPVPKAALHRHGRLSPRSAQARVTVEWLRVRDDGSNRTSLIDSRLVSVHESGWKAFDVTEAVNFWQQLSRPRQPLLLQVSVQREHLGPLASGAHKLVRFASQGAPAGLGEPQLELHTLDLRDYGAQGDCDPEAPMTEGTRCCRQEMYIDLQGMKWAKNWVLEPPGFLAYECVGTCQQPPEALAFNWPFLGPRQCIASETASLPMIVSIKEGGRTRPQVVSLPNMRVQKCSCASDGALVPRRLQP
For test [14], the target named is Calmodulin-1 (Homo sapiens) (UniProt P0DP23). Kind of test: CALM1 binders on microarrays, EGTA buffer, profiling panel, biochemical, small-molecule microarray, Cy5-labelled CALM1 (AID 1111).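 Further: labelled calmodulin applied in Tris saline Tween buffer holding calcium plus EGTA and DTT.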 As to conditions: Cy5-CALM1 binding fluorescence, higher = more signal.
For test [15] the target is unchanged. Briefly: calcium-bound CALM1 binders on microarrays, profiling panel, artefact control for SMM control-protein annotation, biochemical, small-molecule microarray, Cy5-labelled CALM1, plus calcium (AID 1112).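 Further: score merges spot fluorescence with signal to noise from triplicate slides.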 As to conditions: Cy5-CALM1 binding fluorescence, higher = more signal.
Test [16] can be described thus: small-molecule microarray binders of probe aWnt5a, primary screen, biochemical, biotinylated probe, 635/667 nm fluorescence (AID 1113).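 Further: score merges 667 nm fluorescence intensity with signal-to-noise per printed feature.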 As to conditions: higher = more signal.
The nature of test [17]: small-molecule microarray binders of probe aShh, primary screen, biochemical, biotinylated probe, 635/667 nm fluorescence (AID 1114).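 Further: probe is biotin-labelled aShh protein from a stem cell growth factor screen; measures binding of labelled protein to compounds printed on the slide; score merges feature fluorescence at 667 nm with signal-to-noise.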 Conditions: higher = more signal.
A short description of test [18]: small-molecule microarray binders of probe aNog, primary screen, biochemical, biotinylated probe, 635/667 nm fluorescence (AID 1115).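 Further: probe is biotinylated aNog protein used at 0.15 µg/mL for 1 h at 4 C; z-score combines 667 nm fluorescence of each spot with its signal to noise.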 Conditions: higher = more signal.
In test [19] the target is Torsin-1A-interacting protein 1 (Homo sapiens) (UniProt Q5JTV8). Briefly: LAP1 binders from COS7 cell lysate, primary screen, small-molecule microarray, 635/667 nm fluorescence (AID 1116). As to conditions: COS7-hLAP1 lysate binding, 635 nm fluorescence, higher = more signal.
Sequence of Torsin-1A-interacting protein 1 (Homo sapiens) (Q5JTV8 whole entry, looked up): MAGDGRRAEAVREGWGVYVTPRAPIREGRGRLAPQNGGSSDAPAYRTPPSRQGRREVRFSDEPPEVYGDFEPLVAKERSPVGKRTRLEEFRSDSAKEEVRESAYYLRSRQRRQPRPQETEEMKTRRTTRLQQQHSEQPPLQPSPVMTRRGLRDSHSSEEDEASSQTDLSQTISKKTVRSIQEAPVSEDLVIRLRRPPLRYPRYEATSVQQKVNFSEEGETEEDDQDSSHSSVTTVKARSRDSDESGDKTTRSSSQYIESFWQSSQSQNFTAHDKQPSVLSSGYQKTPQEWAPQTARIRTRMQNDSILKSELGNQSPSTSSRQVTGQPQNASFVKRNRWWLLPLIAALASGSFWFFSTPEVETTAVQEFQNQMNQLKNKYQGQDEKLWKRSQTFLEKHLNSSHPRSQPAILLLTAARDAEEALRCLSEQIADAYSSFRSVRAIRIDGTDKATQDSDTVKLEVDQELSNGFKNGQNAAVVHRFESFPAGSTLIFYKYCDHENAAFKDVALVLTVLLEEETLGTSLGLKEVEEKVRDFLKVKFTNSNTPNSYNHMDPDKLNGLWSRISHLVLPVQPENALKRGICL
Test [20] deals with Alpha-bungarotoxin (Bungarus multicinctus) (UniProt P60615). Kind of test: alpha-bungarotoxin binders on microarray, profiling panel, artefact control for SMM control protein annotation, biochemical, small-molecule microarray, Alexa647 label, 635/667 nm fluorescence (AID 1117). As to conditions: alpha-BTX-A647 binding fluorescence, higher = more signal.
Sequence of Alpha-bungarotoxin (Bungarus multicinctus) (P60615 whole entry, looked up): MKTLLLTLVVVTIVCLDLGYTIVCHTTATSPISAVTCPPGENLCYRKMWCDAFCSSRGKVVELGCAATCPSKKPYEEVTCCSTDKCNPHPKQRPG

Sequence of Follistatin-related protein 3 (Homo sapiens) (O95633 whole entry, looked up): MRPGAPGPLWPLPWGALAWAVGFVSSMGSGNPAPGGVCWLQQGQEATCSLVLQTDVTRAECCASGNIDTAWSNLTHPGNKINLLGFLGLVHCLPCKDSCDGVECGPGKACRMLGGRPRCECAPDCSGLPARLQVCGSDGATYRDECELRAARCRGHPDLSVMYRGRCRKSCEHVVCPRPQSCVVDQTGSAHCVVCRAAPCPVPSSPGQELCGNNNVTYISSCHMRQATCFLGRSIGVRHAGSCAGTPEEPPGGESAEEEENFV

Regarding `COC(=O)[C@@]1(Cc2ccccc2)[C@H]2c3cc(C(=O)N(C)C)n(CCF)c3C[C@H]2CN1C(=O)c1ccccc1`, the composite z-score in [1] was 1.56; in [2], 1.27; in test [3], 1.42; in test [5] it was -0.0624; in test [6], 0.0979; in [7], -0.469. Further, the composite z-score was 0.0598 in [8]; -1.23 in test [9]; -0.711 in test [10]; 0.233 in [11]; -0.555 in [13]; 2.8 in test [14]. Moreover, the composite z-score was 1.31 in test [15]; -0.0118 in [16]; -0.305 in [17]; -0.52 in test [18]; 3.08 in test [19]; 1.43 in test [20]. Besides, the z-score was -1.72 (inactive) in test [4] and -1.66 in test [12].

With `CN1C(=O)C2CC=C(C3=CCO[C@@H]3[C@H]3CCCN3S(=O)(=O)c3ccccc3[N+](=O)[O-])CC2C1=O` (stereo not given in full), the composite z-score was 1.11 in test [1]; -0.22 in [2]; -0.193 in [3]; 0.447 in test [5]; -0.12 in test [6]; -0.141 in test [7]. For the same compound, the composite z-score in test [8] was -0.59; in test [9], -0.261; in test [10], 0.666; in test [11], -0.351; in [13] it was -0.377; in [14], -0.194. In addition, the composite z-score in test [15] was -0.0107; in test [16], -0.242; in test [17], -0.2; in test [18], -0.0116; in test [19] it was 0.0183; in test [20] it was 0.0302. The z-score is 0.129 (inactive) in test [4] and -0.0844 in [12].

Turning to `COC(=O)[C@@]1(Cc2ccccc2)[C@H]2c3cc(C(=O)N(C)C)n(Cc4nc5ccccc5[nH]4)c3C[C@H]2CN1C(=O)c1ccccc1`, the composite z-score in test [1] came out at 0.88; in test [2], 0.52; in test [3], 1.21; in test [5] it was 0.742; in test [6] it was 0.64; in [7], 0.226. Further, the composite z-score in test [8] is 0.841; in test [9], -0.416; in test [10], 0.893; in test [11] it was 1.33; in test [13], -0.4; in test [14] it was 0.492. In addition, the composite z-score in [15] was found to be 1.2; in [16], 0.0328; in test [17], 0.108; in test [18] it was 2.16; in test [19], 1.62; in test [20] it was 1.3. Besides, the z-score in [4] is -2.1 (inactive); in test [12] it was 0.401.

In the case of `COc1cc(Cc2cc3c(c(-c4ccccc4)n2)[Si](C(C)C)(C(C)C)OC3)cc(OC)c1OC`, the composite z-score in [1] is -0.201; in [2], -0.113; in test [3] it was 0.105; in [5] it was 0.607; in test [6] it was -0.0611; in [7], 0.1. Moreover, the composite z-score in test [8] was 0.0088; in test [9] it was 0.17; in test [10] it was 1.23; in [11], -1.82; in test [13], 0.363; in test [14], -0.651. The composite z-score was -0.0062 in test [15]; -0.175 in test [16]; 0.915 in test [17]; -0.359 in [18]; -0.181 in test [19]; 1.34 in test [20]. The z-score in [4] was -0.877 (inactive); in [12], 0.385.

Take `C=C(C)C1CN([C@H](CO)c2ccccc2)C(=O)/C1=C\c1ccccc1` (stereo not given in full): the composite z-score was 0.719 in test [1]; -0.316 in test [2]; -0.492 in test [3]; 0.716 in [5]; 0.22 in test [6]; 0.0508 in [7]. Further, the composite z-score in [8] was 0.276; in test [9], 0.48; in test [10], 1.29; in test [11], -0.165; in test [13], 0.241; in test [14], -0.565. Moreover, the composite z-score in test [15] was -0.754; in test [16] it was -0.144; in test [17], -0.289; in test [18], 0.172; in [19] it was 0.189; in test [20] it was -0.173. The z-score in test [4] is -0.921 (inactive); in [12], -1.56.

Take `CC(C)N1C(=O)[C@@]2(Cc3ccccc31)c1ccccc1C(=O)N(Cc1ccccc1C(F)(F)F)[C@H]2c1ccc(CO)cc1`: the composite z-score is 1.73 in test [1]; 0.444 in [2]; -0.756 in test [3]; 0.178 in [5]; 0.366 in test [6]; 0.0355 in [7]. Also, the composite z-score in [8] is 1.39; in test [9], 1.08; in test [10], 0.66; in test [11] it was 0.845; in test [13] it was -0.0311; in [14], -0.157. For the same compound, the composite z-score in [15] was -0.0481; in test [16], 0.0607; in [17], -0.09; in [18] it was -0.0247; in [19], 0.289; in test [20], -0.0261. Further, the z-score is -0.352 (inactive) in test [4] and -0.329 in [12].
